Test results from PubChem BioAssay (EPA / NIEHS).
Activity calls are given as the source filed them. Rule for the calls: active = hit-call score of the fitted dose curve at least 0.9, where 1 is the maximum; inactive = score below 0.9.

Read-out: UDP glucuronosyltransferase (UGT1A1), UGT1A1 (gene 54658)
Test: LTEA_HepaRG_UGT1A1: Life Technologies and Expression Analysis (LTEA) Assay for UDP glucuronosyltransferase (UGT1A1) using HepaRG (AID 2283538)
Conditions: mRNA level, 48 h; actives raise or lower the signal
How it was run: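 HepaRG cells, 0.5% DMSO vehicle, 48 h exposure in serum-free induction medium to 8-point half-log series topping at 100 uM, in duplicate. UGT1A1 mRNA by Fluidigm qRT-PCR, normalized to ACTB/GAPDH/POLR2A; bidirectional fit versus DMSO.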

SMILES | AC50 | outcome
CCN(CC)CCNc1ccc(CNC=O)c2sc3ccc(OC)cc3c(=O)c12 | 44 µM (active) | 
N#C[C@@H]1CC(F)(F)CN1C(=O)CNC1CC2CCC(C1)N2c1ncccn1 (stereo partly specified) |  | inactive
CN(C)C=O |  | inactive
O=C(OCCOCCOC(=O)c1ccccc1)c1ccccc1 |  | inactive
CCCCCCCCC(=O)O |  | inactive
CC[C@H](c1ccc(O)cc1)[C@@H](CC)c1ccc(O)cc1 | 83.3 µM (active) | 
CC(C)(C)c1ccc(O)c(C(C)(C)C)c1 |  | inactive
O=[N+]([O-])c1ccc(O)cc1 |  | inactive
CCCCOCCO |  | inactive
OCCC(F)(F)C(F)(F)C(F)(F)C(F)(F)C(F)(F)C(F)(F)F |  | inactive
CCC(C)(C)C1CCC(O)CC1 (stereo unspecified) |  | inactive
NC(=O)N1C(=O)C(C(=O)c2cc(Cl)cs2)c2cc(F)c(Cl)cc21 (stereo unspecified) | 38.7 µM (active) | 
CCCCCCC(=O)O |  | inactive
ClC1=C(Cl)C(Cl)(Cl)C(Cl)=C1Cl |  | inactive
COCC(C)OCC(C)O (stereo unspecified) |  | inactive
C[C@@H]1C[C@H]2[C@@H]3CCC4=CC(=O)C=C[C@]4(C)[C@@]3(F)[C@@H](O)C[C@]2(C)[C@@]1(O)C(=O)COP(=O)(O)O |  | inactive
CCCCC(CC)COC(=O)CCCCC(=O)OCc1ccccc1 (stereo unspecified) |  | inactive

SMILES | AC50 | outcome
O=C(O)Cc1cc(I)c(Oc2cc(I)c(O)c(I)c2)c(I)c1 | 61.5 µM (active) | 
CCC(=C(c1ccc(O)cc1)c1ccc(OCCN(C)C)cc1)c1ccccc1 |  | inactive
CCc1nn(C2CCCCC2)c2cc(C3(C#N)CCC(C(=O)O)CC3)ccc12 (stereo unspecified) | 11.8 µM (active) | 
CCCCCCCCOC(=O)CCCCCCCCC(=O)OCCCCCCCC |  | inactive
Oc1cccc(O)c1 |  | inactive
CCc1ccc(CCOc2ccc(CC3SC(=O)NC3=O)cc2)nc1 (stereo unspecified) | 12.2 µM (active) | 
OCCC(F)(F)C(F)(F)C(F)(F)C(F)(F)C(F)(F)C(F)(F)C(F)(F)C(F)(F)F |  | inactive
O=C(O)c1ccccc1C(c1ccc(O)cc1)c1ccc(O)cc1 |  | inactive
CCCCCCCCCCCCc1ccccc1S(=O)(=O)O | 12 µM (active) | 
Cc1oc(-c2ccccc2)nc1CCOc1ccc(C[C@H](Nc2ccccc2C(=O)c2ccccc2)C(=O)O)cc1 | 23.1 µM (active) | 
c1ccc2c(c1)ccc1ccccc12 | 7.77 µM (active) | 
CCCCC(CC)COC(=O)CCCCC(=O)OCC(CC)CCCC (stereo unspecified) |  | inactive
CC(C)CCCCCCOC(=O)CCCCC(=O)OCCCCCCC(C)C |  | inactive
COc1ccc([N+](=O)[O-])cc1N | 50 µM (active) | 
Cc1cc(CCN2CCN(c3nsc4ccccc34)CC2)cc2c1NC(=O)CC2(C)C | 91.6 µM (active) | 
CCCOc1sc(C(=O)N2CCC(c3cc(CN)ccc3F)CC2)c(C)c1Br |  | inactive

Read-out: UDP glucuronosyltransferase (UGT1A6), UGT1A6 (gene 54578)
Test: LTEA_HepaRG_UGT1A6: Life Technologies and Expression Analysis (LTEA) Assay for UDP glucuronosyltransferase (UGT1A6) using HepaRG (AID 2283539)
Conditions: mRNA level, 48 h; actives raise or lower the signal
How it was run: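 HepaRG, 48 h post-plating switch to serum-free induction medium; chemical 48 h, 100 uM top, half-log x8, duplicate, 0.5% DMSO. Phenobarbital 1mM induction control. UGT1A6 mRNA by TaqMan qRT-PCR; gain/loss fit vs DMSO.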

SMILES | AC50 | outcome
CCN(CC)CCNc1ccc(CNC=O)c2sc3ccc(OC)cc3c(=O)c12 | 72 µM (active) | 
N#C[C@@H]1CC(F)(F)CN1C(=O)CNC1CC2CCC(C1)N2c1ncccn1 (stereo partly specified) |  | inactive
CN(C)C=O |  | inactive
O=C(OCCOCCOC(=O)c1ccccc1)c1ccccc1 |  | inactive
CCCCCCCCC(=O)O |  | inactive
CC[C@H](c1ccc(O)cc1)[C@@H](CC)c1ccc(O)cc1 |  | inactive
CC(C)(C)c1ccc(O)c(C(C)(C)C)c1 |  | inactive
O=[N+]([O-])c1ccc(O)cc1 |  | inactive
CCCCOCCO |  | inactive
OCCC(F)(F)C(F)(F)C(F)(F)C(F)(F)C(F)(F)C(F)(F)F |  | inactive
CCC(C)(C)C1CCC(O)CC1 (stereo unspecified) |  | inactive
NC(=O)N1C(=O)C(C(=O)c2cc(Cl)cs2)c2cc(F)c(Cl)cc21 (stereo unspecified) | 57 µM (active) | 
CCCCCCC(=O)O |  | inactive
ClC1=C(Cl)C(Cl)(Cl)C(Cl)=C1Cl |  | inactive
COCC(C)OCC(C)O (stereo unspecified) |  | inactive
C[C@@H]1C[C@H]2[C@@H]3CCC4=CC(=O)C=C[C@]4(C)[C@@]3(F)[C@@H](O)C[C@]2(C)[C@@]1(O)C(=O)COP(=O)(O)O |  | inactive
CCCCC(CC)COC(=O)CCCCC(=O)OCc1ccccc1 (stereo unspecified) |  | inactive

SMILES | AC50 | outcome
O=C(O)Cc1cc(I)c(Oc2cc(I)c(O)c(I)c2)c(I)c1 | 62.2 µM (active) | 
CCC(=C(c1ccc(O)cc1)c1ccc(OCCN(C)C)cc1)c1ccccc1 |  | inactive
CCc1nn(C2CCCCC2)c2cc(C3(C#N)CCC(C(=O)O)CC3)ccc12 (stereo unspecified) |  | inactive
CCCCCCCCOC(=O)CCCCCCCCC(=O)OCCCCCCCC |  | inactive
Oc1cccc(O)c1 |  | inactive
CCc1ccc(CCOc2ccc(CC3SC(=O)NC3=O)cc2)nc1 (stereo unspecified) |  | inactive
OCCC(F)(F)C(F)(F)C(F)(F)C(F)(F)C(F)(F)C(F)(F)C(F)(F)C(F)(F)F |  | inactive
O=C(O)c1ccccc1C(c1ccc(O)cc1)c1ccc(O)cc1 |  | inactive
CCCCCCCCCCCCc1ccccc1S(=O)(=O)O |  | inactive
Cc1oc(-c2ccccc2)nc1CCOc1ccc(C[C@H](Nc2ccccc2C(=O)c2ccccc2)C(=O)O)cc1 | 16.8 µM (active) | 
c1ccc2c(c1)ccc1ccccc12 |  | inactive
CCCCC(CC)COC(=O)CCCCC(=O)OCC(CC)CCCC (stereo unspecified) |  | inactive
CC(C)CCCCCCOC(=O)CCCCC(=O)OCCCCCCC(C)C |  | inactive
COc1ccc([N+](=O)[O-])cc1N |  | inactive
Cc1cc(CCN2CCN(c3nsc4ccccc34)CC2)cc2c1NC(=O)CC2(C)C | 79.5 µM (active) | 
CCCOc1sc(C(=O)N2CCC(c3cc(CN)ccc3F)CC2)c(C)c1Br |  | inactive
